Assay results taken from PubChem BioAssay (NCATS).
Results filed as inconclusive are left out. Values without a mark were called inactive. Calls of active or inactive are those of the source. Calls follow the shape of the dose curve; as a rule, active = well fitted curve in either direction with a large enough effect (not every such curve was filed as active); inconclusive = small, poorly fitted or top-dose-only effect, or another doubt; inactive = flat fitted curve, though single readings scatter.

Molecular target: Mitogen-activated protein kinase 10 (Mus musculus) (UniProt Q61831)
Assay: JNK3 AlphaScreen Assay (AID 530);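 also: kinase came from lysate of stimulated human HepG2 cells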
Details: JNK3 lysate, c-Jun phosphorylation; series mostly up to 57.1 µM; activity change, negative = inhibition: at the top concentration
Source text: NIH Chemical Genomics Center [NCGC]
NIH Molecular Libraries Screening Centers Network [MLSCN]
The c-jun N-terminal kinase (JNK) family are serine/threonine protein kinases that phosphorylate c-jun, a component of the transcription factor […] (AP-1). JNK kinases are members of the mitogen-activated protein kinase family including the extracellular regulated kinases and p38 kinases. Three JNK genes (JNK 1, 2, and 3) have been identified in humans so far. JNK1 and JNK2 have a broad distribution and JNK3 is primarily found in neuronal tissues and cardiac myocytes.
JNK3 has been under consideration as a target for the treatment of neurodegenerative disorders. […] JNK pathway is also involved in pathological process in a mouse model of Parkinson's disease (Xia et al., 2001).
Given these potential tissue distributions and links to neuroprotection, JNK3 inhibitors should provide useful investigational tools to study the role of this kinase in several diseases including, arthritis, stroke, myocardial infarction, ischemic injury and Parkinson's disease.
A homogeneous AlphaScreen is developed to measure the activity of JNK3. AlphaScreen is a two bead-based proximity-dependent chemical energy transfer luminescent assay platform. The phosphorylation of a biotinylated c-jun substrate by JNK3 can be detected with an antibody raised against phosphorylated c-jun. This process brings streptavidin donor beads and Protein-A acceptor beads to within a proximity range of <200 nm, and subsequently lead a chemical luminescent reaction upon exciting donor beads with 680 nm laser excitation light. Inhibition of JNK3 activity by small molecules and subsequent decrease in the antibody binding to biotinylated c-jun could attenuate or abolish this chemical luminescent reaction.
Yang DD, Kuan CY, Whitmarsh AJ, Rincon M, Zheng TS, Davis RJ, Rakic P and Flavell RA (1997) Absence of excitotoxicity-induced apoptosis in the hippocampus of mice lacking the Jnk3 gene. Nature 389:865-870. [PMID: 9349820]
Herdegen T, Claret FX, Kallunki T, Martin-Villalba A, Winter C, Hunter T, and Karin M (1998) Lasting N-terminal phosphorylation of c-Jun and activation of c-Jun N-terminal kinases after neuronal injury. J.Neurosci. 18:5124-5135. [PMID: 9651196]
Xia XG, Harding T, Weller M, Bieneman A, Uney JB and Schulz JB (2001) Gene transfer of the JNK interacting protein-1 protects dopaminergic neurons in the MPTP model of Parkinson's disease. Proc.Natl.Acad.Sci.U.S.A. 98:10433-10438.
NCGC Assay Protocol Summary:
GST-cJun (1-79) (Stratagene, La Jolla CA, #205145) was biotnylated by PerkinElmer (PerkinElmer-BioSignalInc. Montreal, Canada) and was detectable by the streptavidin Donor beads. Anti-(phospho)cJun (Ser73) antibody was from UpState (Charlottesvilles, VA, #06-659). JNK3-containing lysates were generated from HepG2 cells and pre-activated by interleukin1-beta and tumor necrosis factor alpha. All reagents were stored at -20 C before using. Phosphorylated biotinylated-GST-cJun was recognized by Anti-(phospho)cJun (Ser73) antibody and this process brings acceptor and donor beads together. Therefore JNK3 phosphorylation of cJun can be measured by Alpha reading by EnVision (PerkinElmer, Boston, MA).
The composition of kinase buffer was (in mM) 20 tris- HCl (pH 7.6) 10 MgCl2, 1 DTT, and 0.1 Na3VO4 and 0.01% Tween-20. Beads were diluted in detection buffer containing (in mM) 20 tris-HCl (pH 7.7), 20 NaCl and 80 EDTA and 0.3% BSA. The assay was performed at room temperature. All compounds were screened as titrations from 0.6 nM to 46 uM final concentration. The assay was performed in 1536-well format (white solid bottom and untreated) as follows:
Sequence,Parameter,Value,Description
1,Reagent,3 uL,Biotin-GST-cJun, Anti-(phospho)cJun and pre-activated JNK3-containing lysates
2,Compound,23 nL,Final concentration was 0.6nM to 46uM
3,Time,15 minutes,Room Temperature
4,Reagent,1 uL,ATP final concentration 10uM
6,Reagent,0.5 uL,2ng/well bead mixture
[…]
% is scaled to controls: 0 for no effect and ±100 for the full control effect.

Compound | activity change, negative = inhibition | Potency
COc1cccc(Nc2ncc3nc(-c4cccs4)c(=O)n(C[C@H]4CCCO4)c3n2)c1 | 12.1% | 
CN(C)c1ccc(-c2cncnc2NCCN2CCOCC2)cc1 | -2% | 
Cc1nc2cnc(Oc3cccc(Cl)c3)nc2n(Cc2ccc(F)cc2)c1=O | 13.8% | 
O=c1cnc2cnc(Oc3ccccc3)nc2n1Cc1cccs1 | -2.75% | 
c1cncc(CNc2nc(-c3cccnc3)nc3ccccc23)c1 | -27.6% | 
COc1ccc2[nH]cc(CCNc3ncncc3-c3ccccc3Cl)c2c1 | -23.9% | 
OCCNCCO | 6.69% | 
COc1ccccc1CNc1nc(-c2ccc(C(=O)N(C)C)cc2)nc2ccccc12 | -7.17% | 
COc1ccccc1-c1nccc(NCc2cccs2)n1 | -1.7% | 
CCCCCCCCO | 8.3% | 
COc1cccc(-c2cncnc2NCc2ccccc2OC)c1 | 3.84% | 
COc1ccc2[nH]cc(CCNc3ncncc3-c3ccc4c(c3)OCO4)c2c1 | -28.3% | 
O=C(O)c1ccccc1 | -13.3% | 
COc1ccc2[nH]cc(CCNc3ncncc3-c3ccccc3OC)c2c1 | -11.7% | 
C1OCOCO1 | 4.65% | 
CC(=O)N1CCC2(CCCN(c3ccc(-c4ccccc4)cc3)C2)CC1 | -25.4% | 
CCNc1ncc2nc(CCc3ccccc3)c(=O)n(CCC#N)c2n1 | 3.85% | 
COC(=O)CCCCC(=O)OC | -1.34% | 
COc1ccccc1CNc1cc(-c2cccnc2)ncn1 | -2.83% | 
CN(Cc1ccco1)c1nc(-c2cccnc2)nc2ccccc12 | 3.52% | 

Compound | activity change, negative = inhibition | Potency
Clc1cc(Cl)c(Cl)c(Cl)c1Cl | 21.9% | 
COc1ccccc1CNc1ccnc(-c2cccc(NS(C)(=O)=O)c2)n1 | 6.25% | 
COc1ccc(Oc2ncc3nc(C)c(=O)n(Cc4cccs4)c3n2)cc1 | -4.26% | 
CN(C)CCCCCCN(C)C | -16.6% | 
CN1CCN(c2ncc3nc(-c4cccc(C#N)c4)c(=O)n(CCc4ccccc4)c3n2)CC1 | 19.6% | 
COc1cccc(Nc2ncc3ncc(=O)n(Cc4ccc(F)cc4)c3n2)c1 | -4.34% | 
CN(C)c1ccc(-c2cc(N(C)Cc3ccco3)ncn2)cc1 | -15.7% | 
COc1ccc(Oc2ncc3nc(-c4ccc(F)cc4)c(=O)n(CCC#N)c3n2)cc1 | 3.99% | 
CCO[Si](CCCN)(OCC)OCC | 8.91% | 
CN1CCN(c2ncnc3ccc(-c4cccc(C#N)c4)cc23)CC1 | -4.28% | 
O=c1c(-c2ccccc2)nc2cnc(Oc3ccccc3)nc2n1C[C@H]1CCCO1 | 4.93% | 
COc1ccc(Oc2ncc3nc(-c4cccc(C#N)c4)c(=O)n(CCC#N)c3n2)cc1 | -18.3% | 
COc1ncc2nc(-c3ccccc3)c(=O)n(CCc3ccccc3)c2n1 | 9.59% | 
N#CCCn1c(=O)c(-c2ccc(Cl)cc2)nc2cnc(N3CCOCC3)nc21 | 4.33% | 
c1cn(-c2ncnc3ccc(-c4ccoc4)cc23)cn1 | -22.7% | 
C[C@H](CCC(=O)O)[C@H]1CC[C@H]2[C@@H]3CC[C@@H]4C[C@H](O)CC[C@]4(C)[C@H]3CC[C@]12C | -25.5% | 
CCCCC(CC)CN (stereo not given) |  | inactive
COc1cccc(Cn2c(=O)cnc3cnc(N(C)C)nc32)c1 | 17.7% | 
CS(=O)(=O)Nc1cccc(-c2nc(Nc3ccncc3)c3ccccc3n2)c1 | -23.5% | 
CN(C)Cc1ccccc1-c1ccc2ncnc(N(C)C)c2c1 | 4.93% | 
